Inconclusive results are not listed. A number with no mark means an inactive call. The call rests on the fitted dose curve; in most records, active means well fitted curve in the direction sought with a large enough effect; inconclusive means small, poorly fitted or top-dose-only effect, or another doubt; inactive means no such curve, though single readings can be large or run the other way.
molecular target: Glucagon-like peptide 1 receptor (Homo sapiens) (UniProt P43220); experiment: qHTS of GLP-1 Receptor Agonists: LOPAC Validation (AID 624148); details: GLP-1R agonist cell assay; series mostly up to 46.1 µM; activation: at the top concentration;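 further: luminescence from a luciferase reporter switched on by cAMP; 0% is about no effect; higher luminescence signal means agonism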
Sequence (P43220 whole entry, looked up): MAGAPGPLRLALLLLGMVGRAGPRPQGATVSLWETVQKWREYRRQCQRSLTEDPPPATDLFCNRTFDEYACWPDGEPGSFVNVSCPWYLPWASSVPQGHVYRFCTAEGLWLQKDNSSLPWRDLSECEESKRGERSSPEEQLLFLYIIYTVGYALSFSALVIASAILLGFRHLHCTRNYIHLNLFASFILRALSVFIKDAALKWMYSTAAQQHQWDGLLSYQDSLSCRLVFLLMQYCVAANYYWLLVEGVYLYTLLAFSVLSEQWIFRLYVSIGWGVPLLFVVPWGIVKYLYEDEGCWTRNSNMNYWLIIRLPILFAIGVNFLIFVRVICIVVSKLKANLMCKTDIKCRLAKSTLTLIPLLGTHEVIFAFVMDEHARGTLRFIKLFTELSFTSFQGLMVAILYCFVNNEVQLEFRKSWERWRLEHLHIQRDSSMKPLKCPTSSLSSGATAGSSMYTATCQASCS
From the text: The overall goal of this project was to develop a novel assay for discovering small molecule ligands for class B1 G protein-coupled receptors (GPCRs). Very few agonists (or inverse agonists) with generally weak activity for this entire group of physiologically important receptors are known to date. To establish proof-of-principle that this critical bottleneck can be overcome with a suitable screening approach, our studies focused on the class B1 receptor for glucagon-like peptide-1 (GLP-1R), a potential therapeutic target for diabetes and neurodegenerative disease.
The assay was developed in a "mix and measure" format using a cell-based functional readout. Toward this goal, stably transfected HEK293 cell clones were established that co-express (i) a cAMP-responsive luciferase reporter gene, and (ii) GLP-1Rs that upon ligand interaction either stimulate (agonists) or inhibit (inverse agonists) luciferase activity. In different cell lines to be used for screening, expressed GLP-1Rs are specifically optimized for high sensitivity detection of either weak agonists (hypersensitive receptor) or inverse agonists (constitutively active receptor mutant). In addition, control cell lines were developed that express either the cAMP-responsive reporter gene without recombinant GLP-1Rs (enabling initial exclusion of GLP-1R independent effects of candidate probes), or the reporter gene together with wild type GLP-1Rs (for confirmation of probe activity at this receptor), or the reporter gene in combination with the constitutively active orphan receptor GPR119 (enabling initial exclusion of GLP-1R independent inhibitory effects of candidate inverse agonists).
To that end, this assay was optimized for 1536-well format and screened against the MLSMR.
NIH Molecular Libraries Probe Production Network [MLPCN]
NIH Chemical Genomics Center [NCGC]
PI Name: Martin Beinborn, Tufts Medical Center
In a white solid 1536-well plate, 6 uL of cells are dispensed in DMEM without phenol red, 10% Nu serum, and 1% pen-strep medium. The plates are then incubated for 12 hours at 37 deg C at 5% CO2 before 23 nL of compounds are added. After a 4-6 hr incubation at37 deg C and 5% CO2, 3 uL of detection reagent are added and after a 12 min incubation at RT, a luminescent read is obtained on the ViewLux.

| SMILES | activation [%] |
| --- | --- |
| CC(C)(Oc1ccc(CCNC(=O)c2ccc(Cl)cc2)cc1)C(=O)O | 0.521 |
| Cc1nnc(SCC2=C(C(=O)O)N3C(=O)[C@@H](NC(=O)Cn4cnnn4)[C@H]3SC2)s1 | 0.905 |
| COC(=O)[C@H]1[C@H]2C[C@@H]3c4[nH]c5cc(OC)ccc5c4CCN3C[C@H]2C[C@@H](OC(=O)c2cc(OC)c(OC)c(OC)c2)[C@@H]1OC | 1.04 |
| CN/C(=C\[N+](=O)[O-])NCCSCc1ccc(CN(C)C)o1 | -1.49 |
| CC(=O)OC(C)C[N+](C)(C)C (stereo not given) | 12.9 |
| Nc1c2c(nc3ccccc13)CCCC2O (stereo not given) | -1.8 |
| CC(=O)[C@@]1(O)CC[C@H]2[C@@H]3CCC4=CC(=O)CC[C@]4(C)[C@H]3CC[C@@]21C | 1.2 |
| NC(=O)c1ncn([C@@H]2O[C@H](CO)[C@@H](O)[C@H]2O)c1O | 0.318 |
| Cc1ccc(S(=O)(=O)NC(=O)NN2CCCCCC2)cc1 | 0.863 |
| CSc1ccc(C(=O)c2[nH]c(=O)[nH]c2C)cc1 | 8.67 |
| CN(C)C(=O)Oc1ccc[n+](C)c1 | -1.66 |
| CCOC(=O)c1cnc2c(cnn2CC)c1NN=C(C)C | 9.31 |
| C[C@]12CC[C@@H]3c4ccc(O)cc4C[C@@H](CCCCCCCCCS(=O)CCCC(F)(F)C(F)(F)F)[C@H]3[C@@H]1CC[C@@H]2O (stereo not given in full) | 5.11 |
| CCOC(=O)C1=C(C)NC(C)=C(C(=O)OC)C1c1cccc([N+](=O)[O-])c1 (stereo not given) | 1.93 |
| COCCCC/C(=N\OCCN)c1ccc(C(F)(F)F)cc1 | -0.723 |
| COc1ccc(CN(CCN(C)C)c2ccccn2)cc1 | -1.49 |
| CCC(=O)c1ccc2c(c1)N(CCCN(C)C)c1ccccc1S2 | 8.37 |
| N[C@@H](COP(=O)(O)O)C(=O)O | 5.85 |
| NC(=O)c1cn(Cc2c(F)cccc2F)nn1 | -1.23 |
| CN(C)CCCN1c2ccccc2Sc2ccccc21 | 7.31 |

| SMILES | activation [%] |
| --- | --- |
| OCCN1CCN(CCCN2c3ccccc3C=Cc3ccccc32)CC1 | -1.19 |
| COC(=O)[C@@H](N)Cc1ccc(O)c(O)c1 | -1.16 |
| c1cnc(N2CCN(Cc3ccc4c(c3)OCO4)CC2)nc1 | 29.8 |
| O=C(CCCN1CCC(O)(c2cccc(C(F)(F)F)c2)CC1)c1ccc(F)cc1 | 0.493 |
| CCN(CC)CCOCCOC(=O)C1(c2ccccc2)CCCC1 | -1.33 |
| c1ccc2c(c1)CCCC2C1=NCCN1 (stereo not given) | 1.51 |
| CC(=O)Nc1nnc(S(N)(=O)=O)s1 | -0.0596 |
| CCN1CCC[C@H]1CNC(=O)c1c(O)c(Cl)cc(Cl)c1OC | -1.78 |
| C#CCN(C)CCCOc1ccc(Cl)cc1Cl | -1.54 |
| CCN(CC)CCCN(c1ccccc1)C1Cc2ccccc2C1 | -1.47 |
| CN(C)C/C=C(/c1ccc(Br)cc1)c1cccnc1 | 0.498 |
| COc1ccc([C@@H]2Sc3ccccc3N(CCN(C)C)C(=O)[C@@H]2OC(C)=O)cc1 | 3.67 |
| CC(C(=O)O)c1ccc(CC2CCCC2=O)cc1 (stereo not given) | -1.56 |
| COCCOC(=O)C1=C(C)NC(C)=C(C(=O)OC(C)C)C1c1cccc([N+](=O)[O-])c1 (stereo not given) | -1.67 |
| CC(=O)[C@]1(O)Cc2c(O)c3c(c(O)c2[C@@H](O[C@H]2C[C@H](N)[C@H](O)[C@H](C)O2)C1)C(=O)c1ccccc1C3=O | -0.69 |
| CC[N+](C)(C)c1cccc(O)c1 | -1.31 |
| O=C(CCNNC(=O)c1ccncc1)NCc1ccccc1 | -1.82 |
| CC(C)[N+](C)(CCOC(=O)C1c2ccccc2Oc2ccccc21)C(C)C | -2.1 |
| CCn1ccnc1CC1COc2ccccc2O1 (stereo not given) | 5.65 |
| CO[C@@]1(NC(=O)CSCC#N)C(=O)N2C(C(=O)O)=C(CSc3nnnn3C)CS[C@@H]21 | 0.603 |
